Several values for one entry are separate records, joined by “and”; a condition that tells them apart may be missing. Equal entries are not always repeated. This is part of a sample that, as a whole, favours compounds with a hit. Of some 83,000 tested, about 20% had one in any assay.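 In brief: 96-well plates, 48 h treatment, single concentration, percent growth endpoint.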 Activity calls are given as the source filed them.
How the values were obtained:
Test in all cases: NCI-60 one-dose screen, 48 h (100 = growth as untreated, 0 = no growth, -100 = all killed)
T-47D breast = test system: T-47D breast
BT-549 breast = test system: BT-549 breast
MDA-MB-435 melanoma = test system: MDA-MB-435 melanoma
SW-620 colon = test system: SW-620 colon
MCF7 breast = test system: MCF7 breast
HCT-116 colon = test system: HCT-116 colon
HCC-2998 colon = test system: HCC-2998 colon
Method: Growth inhibition of the HCC-2998 human tumor cell line is measured as a screen for anti-cancer activity. Cells are grown in 96 well plates and exposed to the test compound for 48 hours. Compounds are tested at a single concentration, which is 10^-5 M for most compounds. The reported endpoint is percent growth (GI% or GIPRCNT), where numbers from 0 - 100% represent growth inhibition, and numbers from -100% - 0 represent cell death. For example, a value of 40 represents 60% growth inhibition. A value of 0 means no net growth occurred over the course of the experiment. A value of -40 indicates 40% of cells at the beginning of the experiment died by the end of the experiment. A value of -100 means all cells are dead at the end of the experiment.
NCI-60 Human Tumor Cell Lines Screen was performed using the standard one-dose NCI protocol, which is described in more detail at https://dtp.cancer.gov/discovery_development/nci-60/default.htm.
Compounds with GIPRCNT values below 10 were considered active. Activity score was based on GIPRCNT using the following formula: […]
Score is 0 for GIPRCNT values of 100 or above, 50 for GIPRCNT values of 0, and 100 for GIPRCNT values of -100.

KM12 colon = test system: KM12 colon

Measured: growth

CC[C@@]1(O)C(=O)OCc2c1cc1n(c2=O)Cc2cc3c(CN(C)C)c(O)ccc3nc2-1
active: T-47D breast; 10 µM 9.96% and 8.7% | BT-549 breast; 10 µM -1.81% and -14.9% | MDA-MB-435 melanoma; 10 µM -44.2% and -55% | SW-620 colon; 10 µM 9.23% and 7.32% | MCF7 breast; 10 µM 1.58% and 5.19% | HCT-116 colon; 10 µM 0.82% and -14.2% | HCC-2998 colon; 10 µM -14.2% and -26.3% | KM12 colon; 10 µM 6.1% and -42.5%

CC/C(=C(\c1ccccc1)c1ccc(OCCN(C)C)cc1)c1ccccc1
inactive: BT-549 breast; 10 µM 69.8% | MDA-MB-435 melanoma; 10 µM 37.8% | HCT-116 colon; 10 µM 26.2% | HCC-2998 colon; 10 µM 16.3% | KM12 colon; 10 µM 25%
active: T-47D breast; 12.5 µM -18.5% | BT-549 breast; 12.5 µM -96% | MDA-MB-435 melanoma; 12.5 µM -87.2% | SW-620 colon; 10 µM 4.89% | SW-620 colon; 12.5 µM -50.4% | MCF7 breast; 10 µM -10.3% | MCF7 breast; 12.5 µM -61.6% | HCT-116 colon; 12.5 µM -98.1% | HCC-2998 colon; 12.5 µM -96.2% | KM12 colon; 12.5 µM -74.4%

CN(Cc1cnc2nc(N)nc(N)c2n1)c1ccc(C(=O)N[C@@H](CCC(=O)O)C(=O)O)cc1
active: HCC-2998 colon; 2.5 µM 8.58%
inactive: T-47D breast; 2.5 µM 55.6% | T-47D breast; 10 µM 46.2% | BT-549 breast; 2.5 µM 40.9% | BT-549 breast; 10 µM 46.9% | MDA-MB-435 melanoma; 2.5 µM 25.7% | MDA-MB-435 melanoma; 10 µM 27.2% | SW-620 colon; 2.5 µM 41.9% | SW-620 colon; 10 µM 35.6% | MCF7 breast; 2.5 µM 24.4% | MCF7 breast; 10 µM 17.2% | HCT-116 colon; 2.5 µM 18.5% | HCT-116 colon; 10 µM 22.7% | HCC-2998 colon; 10 µM 106% | KM12 colon; 2.5 µM 30.6% | KM12 colon; 10 µM 31.9%

COc1ccc2sc3cccc(NCCN(C)C)c3c(=O)c2c1
24.5% (inactive) and -79% (active): SW-620 colon; 10 µM
31.3% (inactive) and -86.9% (active): MDA-MB-435 melanoma; 10 µM
38.3% (inactive) and -7.99% (active): KM12 colon; 10 µM
inactive: BT-549 breast; 10 µM 80.1% and 29.6%
28.1% (inactive) and -83% (active): HCC-2998 colon; 10 µM
18.5% (inactive) and -76.2% (active): HCT-116 colon; 10 µM
70.7% (inactive) and -34.7% (active): T-47D breast; 10 µM
30.5% (inactive) and -72.8% (active): MCF7 breast; 10 µM

Reference: PubChem BioAssay (NCI)
